# Measurements reported in PMC7862700, “An all-to-all approach to the identification of sequence-specific readers for epigenetic DNA modifications on cytosine”.
# Experiments:
# Assay in all cases: DAPPL (digital affinity profiling via proximity ligation, sequencing); 10 mM Tris-HCl pH 7.5, 50 mM NaCl, 1 mM DTT, 4% glycerol, room temperature, 30 min; GST-TFs on glutathione beads, 16-mer random dsDNA library, 0.1% formaldehyde crosslink after washing; high values mean tight binding
# FLI1 = biological target: T1, FLI1 (Homo sapiens, UniProt Q01543 1-452); conditions: protein: recombinant; tags: N-terminal GST; dsDNA, one strand shown
# T1 sequence: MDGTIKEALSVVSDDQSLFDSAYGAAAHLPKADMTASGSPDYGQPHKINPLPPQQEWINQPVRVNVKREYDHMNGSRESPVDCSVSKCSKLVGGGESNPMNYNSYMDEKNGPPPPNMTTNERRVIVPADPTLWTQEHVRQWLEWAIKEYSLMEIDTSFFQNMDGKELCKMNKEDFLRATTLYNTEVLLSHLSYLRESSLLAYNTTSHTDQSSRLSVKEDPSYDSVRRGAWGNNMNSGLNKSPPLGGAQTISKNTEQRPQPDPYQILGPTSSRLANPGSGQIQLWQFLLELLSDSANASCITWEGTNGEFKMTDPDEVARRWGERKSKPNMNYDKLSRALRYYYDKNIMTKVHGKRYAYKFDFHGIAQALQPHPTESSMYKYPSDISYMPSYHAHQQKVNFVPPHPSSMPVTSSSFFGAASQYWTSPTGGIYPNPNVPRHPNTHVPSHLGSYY
# Method in brief: (§1)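 GST fusions of human transcription factors were expressed in yeast and captured with glutathione beads. Once given DNA barcodes and pooled alongside a tag-only sample, they were incubated for 30 min at room temperature with 200 nmole of a random double-stranded 16-mer DNA library in Tris/NaCl/DTT/glycerol buffer, then washed, crosslinked (0.1% formaldehyde), proximity-ligated, PCR-amplified and sequenced on an Illumina NextSeq500. The binding signal of each hexamer is its read frequency for a factor divided by its frequency for the tag-only sample.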
# ELK1 = biological target: T2, ELK1 (Homo sapiens, UniProt P19419 1-428); conditions: protein: recombinant; tags: N-terminal GST; dsDNA, one strand shown
# T2 sequence: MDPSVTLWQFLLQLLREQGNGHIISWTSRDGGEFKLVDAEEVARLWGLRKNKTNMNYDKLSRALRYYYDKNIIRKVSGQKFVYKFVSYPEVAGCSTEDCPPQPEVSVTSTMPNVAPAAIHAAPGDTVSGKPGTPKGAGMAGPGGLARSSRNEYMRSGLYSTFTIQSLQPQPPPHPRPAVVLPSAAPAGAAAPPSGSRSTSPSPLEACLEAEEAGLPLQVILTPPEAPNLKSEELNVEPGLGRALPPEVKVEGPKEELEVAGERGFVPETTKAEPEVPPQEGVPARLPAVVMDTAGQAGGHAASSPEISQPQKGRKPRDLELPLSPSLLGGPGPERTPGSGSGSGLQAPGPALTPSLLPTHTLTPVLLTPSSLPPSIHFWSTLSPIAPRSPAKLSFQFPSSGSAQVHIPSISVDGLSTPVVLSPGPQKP
# Method in brief: as §1
# GABPA = biological target: T3, GABPA (Homo sapiens, UniProt Q06546 1-454); conditions: protein: recombinant; tags: N-terminal GST; dsDNA, one strand shown
# T3 sequence: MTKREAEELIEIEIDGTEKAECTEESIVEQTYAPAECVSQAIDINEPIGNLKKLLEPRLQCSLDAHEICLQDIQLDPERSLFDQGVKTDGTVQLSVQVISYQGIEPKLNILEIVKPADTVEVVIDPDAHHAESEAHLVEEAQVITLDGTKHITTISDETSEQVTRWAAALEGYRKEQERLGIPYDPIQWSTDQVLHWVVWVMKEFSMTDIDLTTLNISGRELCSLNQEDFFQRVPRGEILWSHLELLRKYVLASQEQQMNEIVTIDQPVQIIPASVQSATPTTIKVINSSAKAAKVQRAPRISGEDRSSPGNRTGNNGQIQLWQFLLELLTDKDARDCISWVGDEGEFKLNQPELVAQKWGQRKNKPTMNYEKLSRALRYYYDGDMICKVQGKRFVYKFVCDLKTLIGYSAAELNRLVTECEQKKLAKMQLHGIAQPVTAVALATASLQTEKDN
# Method in brief: as §1
# ERG = biological target: T4, ERG (Homo sapiens, UniProt P11308 1-479); conditions: protein: recombinant; tags: N-terminal GST; dsDNA, one strand shown
# T4 sequence: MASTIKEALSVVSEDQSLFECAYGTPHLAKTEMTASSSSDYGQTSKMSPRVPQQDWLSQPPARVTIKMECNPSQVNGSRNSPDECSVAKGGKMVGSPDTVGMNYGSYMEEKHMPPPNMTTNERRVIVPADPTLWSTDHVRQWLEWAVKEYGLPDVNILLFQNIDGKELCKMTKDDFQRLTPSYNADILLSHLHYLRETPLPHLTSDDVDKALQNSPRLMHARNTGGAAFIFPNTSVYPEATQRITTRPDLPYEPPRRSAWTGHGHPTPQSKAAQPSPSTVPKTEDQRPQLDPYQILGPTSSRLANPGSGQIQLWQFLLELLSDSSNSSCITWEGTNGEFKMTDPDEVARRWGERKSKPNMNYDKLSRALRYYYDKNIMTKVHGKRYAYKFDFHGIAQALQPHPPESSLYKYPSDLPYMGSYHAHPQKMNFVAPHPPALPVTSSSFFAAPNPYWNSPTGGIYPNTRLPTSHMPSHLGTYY
# Method in brief: as §1
# ELF1 = ELF1 (Homo sapiens, UniProt P32519 1-619); conditions: protein: recombinant; tags: N-terminal GST; dsDNA, one strand shown
# Method in brief: as §1
# EHF = biological target: T5, EHF (Homo sapiens, UniProt Q9NZC4 1-300); conditions: protein: recombinant; tags: N-terminal GST; dsDNA, one strand shown
# T5 sequence: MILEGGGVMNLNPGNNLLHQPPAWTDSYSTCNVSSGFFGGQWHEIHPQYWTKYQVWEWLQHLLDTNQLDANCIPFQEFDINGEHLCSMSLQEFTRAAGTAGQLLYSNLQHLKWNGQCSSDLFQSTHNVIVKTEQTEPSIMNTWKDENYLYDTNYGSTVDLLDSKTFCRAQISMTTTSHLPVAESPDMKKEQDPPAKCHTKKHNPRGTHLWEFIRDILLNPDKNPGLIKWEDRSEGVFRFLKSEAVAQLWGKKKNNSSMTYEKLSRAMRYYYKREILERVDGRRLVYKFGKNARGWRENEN
# Method in brief: as §1
# SPI1 = SPI1 (Homo sapiens, UniProt P17947 1-270); conditions: protein: recombinant; tags: N-terminal GST; dsDNA, one strand shown
# Method in brief: as §1
# SPIB = SPIB (Homo sapiens, UniProt Q01892 1-262); conditions: protein: recombinant; tags: N-terminal GST; dsDNA, one strand shown
# Method in brief: as §1
# ELK3 = biological target: T6, ELK3 (Homo sapiens, UniProt P41970 1-407); conditions: protein: recombinant; tags: N-terminal GST; dsDNA, one strand shown
# T6 sequence: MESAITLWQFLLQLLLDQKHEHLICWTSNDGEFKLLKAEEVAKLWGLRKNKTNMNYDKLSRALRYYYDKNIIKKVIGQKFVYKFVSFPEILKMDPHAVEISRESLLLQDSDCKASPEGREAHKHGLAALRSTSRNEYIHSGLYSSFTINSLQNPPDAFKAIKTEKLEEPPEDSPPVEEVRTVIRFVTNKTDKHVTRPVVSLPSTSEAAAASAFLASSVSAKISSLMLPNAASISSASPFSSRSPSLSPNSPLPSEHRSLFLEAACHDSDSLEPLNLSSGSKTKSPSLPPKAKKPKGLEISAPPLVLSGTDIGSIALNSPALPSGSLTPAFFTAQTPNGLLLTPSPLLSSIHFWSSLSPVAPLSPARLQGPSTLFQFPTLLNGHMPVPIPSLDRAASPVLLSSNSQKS
# Method in brief: as §1
# FEV = biological target: T7, FEV (Homo sapiens, UniProt Q99581 1-238); conditions: protein: recombinant; tags: N-terminal GST; dsDNA, one strand shown
# T7 sequence: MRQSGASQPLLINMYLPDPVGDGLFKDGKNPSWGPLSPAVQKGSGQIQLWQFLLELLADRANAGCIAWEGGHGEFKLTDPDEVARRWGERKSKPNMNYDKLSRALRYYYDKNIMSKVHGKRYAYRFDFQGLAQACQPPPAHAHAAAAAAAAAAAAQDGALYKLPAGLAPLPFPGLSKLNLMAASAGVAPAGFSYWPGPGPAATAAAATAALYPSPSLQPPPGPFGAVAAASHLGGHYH
# Method in brief: as §1
# ETV5 = ETV5 (Homo sapiens, UniProt P41161 1-510); conditions: protein: recombinant; tags: N-terminal GST; dsDNA, one strand shown
# Method in brief: as §1
# HSF1 = HSF1 (Homo sapiens, UniProt Q00613 1-529); conditions: protein: recombinant; tags: N-terminal GST; chain copies: 3; dsDNA, one strand shown
# Method in brief: as §1
# SPIC = biological target: T8, SPIC (Homo sapiens, UniProt Q8N5J4 1-248); conditions: protein: recombinant; tags: N-terminal GST; dsDNA, one strand shown
# T8 sequence: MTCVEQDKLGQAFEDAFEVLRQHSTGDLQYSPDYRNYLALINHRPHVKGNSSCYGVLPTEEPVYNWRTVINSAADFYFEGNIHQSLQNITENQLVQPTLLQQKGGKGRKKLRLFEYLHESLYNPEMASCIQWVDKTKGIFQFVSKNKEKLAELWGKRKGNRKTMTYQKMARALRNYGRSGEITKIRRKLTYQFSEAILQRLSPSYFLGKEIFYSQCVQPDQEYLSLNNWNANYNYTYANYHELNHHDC
# Method in brief: as §1
# ELF4 = ELF4 (Homo sapiens, UniProt Q99607 1-663); conditions: protein: recombinant; tags: N-terminal GST; dsDNA, one strand shown
# Method in brief: as §1
# ELK4 = biological target: T9, ELK4 (Homo sapiens, UniProt P28324-2 1-405); conditions: protein: recombinant; tags: N-terminal GST; dsDNA, one strand shown
# T9 sequence: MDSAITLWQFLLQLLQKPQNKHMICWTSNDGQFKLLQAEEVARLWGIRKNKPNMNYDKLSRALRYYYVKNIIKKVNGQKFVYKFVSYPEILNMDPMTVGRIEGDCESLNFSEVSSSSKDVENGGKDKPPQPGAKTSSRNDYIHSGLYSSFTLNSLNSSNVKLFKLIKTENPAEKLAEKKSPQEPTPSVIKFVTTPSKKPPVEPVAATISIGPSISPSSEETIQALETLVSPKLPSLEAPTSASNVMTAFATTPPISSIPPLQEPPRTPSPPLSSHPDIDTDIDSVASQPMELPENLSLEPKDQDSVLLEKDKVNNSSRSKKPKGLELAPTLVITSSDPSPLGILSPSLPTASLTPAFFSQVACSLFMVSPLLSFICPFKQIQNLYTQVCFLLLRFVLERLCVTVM
# Method in brief: as §1
# ETV2 = biological target: T10, ETV2 (Homo sapiens, UniProt O00321 1-342); conditions: protein: recombinant; tags: N-terminal GST; dsDNA, one strand shown
# T10 sequence: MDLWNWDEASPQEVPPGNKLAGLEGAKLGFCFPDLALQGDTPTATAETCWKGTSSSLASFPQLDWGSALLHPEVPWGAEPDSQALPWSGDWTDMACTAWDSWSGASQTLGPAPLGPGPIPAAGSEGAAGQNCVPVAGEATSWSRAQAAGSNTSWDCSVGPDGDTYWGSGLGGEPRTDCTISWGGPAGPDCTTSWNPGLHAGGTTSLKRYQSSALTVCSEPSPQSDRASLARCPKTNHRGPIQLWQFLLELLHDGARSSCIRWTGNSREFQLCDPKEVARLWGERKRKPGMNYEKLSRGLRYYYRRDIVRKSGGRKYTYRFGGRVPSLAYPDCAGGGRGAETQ
# Method in brief: as §1
# ELF3 = biological target: T11, ELF3 (Homo sapiens, UniProt P78545 1-371); conditions: protein: recombinant; tags: N-terminal GST; dsDNA, one strand shown
# T11 sequence: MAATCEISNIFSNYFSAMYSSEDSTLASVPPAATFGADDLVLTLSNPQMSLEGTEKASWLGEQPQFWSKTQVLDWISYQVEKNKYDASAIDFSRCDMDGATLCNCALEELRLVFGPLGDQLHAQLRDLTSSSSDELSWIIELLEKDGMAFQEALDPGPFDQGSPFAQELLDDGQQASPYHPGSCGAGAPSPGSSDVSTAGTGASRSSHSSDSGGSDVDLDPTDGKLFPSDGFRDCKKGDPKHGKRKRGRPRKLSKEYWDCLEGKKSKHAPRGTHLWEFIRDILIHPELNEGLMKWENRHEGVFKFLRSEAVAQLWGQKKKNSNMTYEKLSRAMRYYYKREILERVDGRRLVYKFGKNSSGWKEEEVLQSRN
# Method in brief: as §1
# CRX = CRX (Homo sapiens, UniProt O43186 1-299); conditions: protein: recombinant; tags: N-terminal GST; dsDNA, one strand shown
# Method in brief: as §1
# ETV1 = ETV1 (Homo sapiens, UniProt P50549 1-477); conditions: protein: recombinant; tags: N-terminal GST; dsDNA, one strand shown
# Method in brief: as §1
# Chain of ETV1 (P50549 whole entry): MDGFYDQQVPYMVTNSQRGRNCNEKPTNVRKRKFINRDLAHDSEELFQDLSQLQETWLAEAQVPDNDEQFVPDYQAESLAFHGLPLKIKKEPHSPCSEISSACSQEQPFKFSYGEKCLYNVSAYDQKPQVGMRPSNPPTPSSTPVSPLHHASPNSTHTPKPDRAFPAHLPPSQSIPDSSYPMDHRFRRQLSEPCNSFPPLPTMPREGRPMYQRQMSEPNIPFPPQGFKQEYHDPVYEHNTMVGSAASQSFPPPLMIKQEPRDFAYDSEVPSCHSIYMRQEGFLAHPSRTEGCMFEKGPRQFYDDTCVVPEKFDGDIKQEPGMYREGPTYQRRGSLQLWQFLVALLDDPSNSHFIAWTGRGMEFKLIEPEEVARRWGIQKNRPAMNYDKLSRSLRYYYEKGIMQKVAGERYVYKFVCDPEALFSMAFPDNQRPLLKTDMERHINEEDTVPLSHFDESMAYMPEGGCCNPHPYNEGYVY
# Chain of ELF4 (Q99607 whole entry): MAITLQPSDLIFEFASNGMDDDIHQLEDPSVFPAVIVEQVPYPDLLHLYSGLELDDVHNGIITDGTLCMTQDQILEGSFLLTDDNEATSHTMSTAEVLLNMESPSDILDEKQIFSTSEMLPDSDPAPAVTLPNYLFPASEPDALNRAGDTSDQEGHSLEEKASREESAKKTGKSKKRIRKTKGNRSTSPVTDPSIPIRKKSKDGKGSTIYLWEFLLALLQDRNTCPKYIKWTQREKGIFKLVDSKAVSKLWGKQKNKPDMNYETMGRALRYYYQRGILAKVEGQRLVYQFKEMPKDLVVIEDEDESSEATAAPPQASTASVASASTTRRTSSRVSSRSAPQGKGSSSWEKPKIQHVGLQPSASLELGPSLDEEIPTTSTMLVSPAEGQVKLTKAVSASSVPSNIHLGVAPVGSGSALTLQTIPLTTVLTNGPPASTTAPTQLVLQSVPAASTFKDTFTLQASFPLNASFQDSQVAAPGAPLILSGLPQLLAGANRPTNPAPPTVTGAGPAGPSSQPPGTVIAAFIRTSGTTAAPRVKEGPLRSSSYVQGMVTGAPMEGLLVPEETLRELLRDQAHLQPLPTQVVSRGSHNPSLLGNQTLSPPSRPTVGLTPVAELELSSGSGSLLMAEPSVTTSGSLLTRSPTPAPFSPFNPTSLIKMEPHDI
# Chain of SPIB (Q01892 whole entry): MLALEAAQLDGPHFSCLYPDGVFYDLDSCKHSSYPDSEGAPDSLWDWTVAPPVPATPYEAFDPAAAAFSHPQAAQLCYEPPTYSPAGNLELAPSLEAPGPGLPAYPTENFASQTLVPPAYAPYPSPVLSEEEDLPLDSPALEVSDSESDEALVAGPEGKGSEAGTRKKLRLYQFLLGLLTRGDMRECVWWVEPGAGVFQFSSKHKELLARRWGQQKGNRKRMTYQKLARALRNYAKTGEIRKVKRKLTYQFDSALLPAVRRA
# Chain of ETV5 (P41161 whole entry): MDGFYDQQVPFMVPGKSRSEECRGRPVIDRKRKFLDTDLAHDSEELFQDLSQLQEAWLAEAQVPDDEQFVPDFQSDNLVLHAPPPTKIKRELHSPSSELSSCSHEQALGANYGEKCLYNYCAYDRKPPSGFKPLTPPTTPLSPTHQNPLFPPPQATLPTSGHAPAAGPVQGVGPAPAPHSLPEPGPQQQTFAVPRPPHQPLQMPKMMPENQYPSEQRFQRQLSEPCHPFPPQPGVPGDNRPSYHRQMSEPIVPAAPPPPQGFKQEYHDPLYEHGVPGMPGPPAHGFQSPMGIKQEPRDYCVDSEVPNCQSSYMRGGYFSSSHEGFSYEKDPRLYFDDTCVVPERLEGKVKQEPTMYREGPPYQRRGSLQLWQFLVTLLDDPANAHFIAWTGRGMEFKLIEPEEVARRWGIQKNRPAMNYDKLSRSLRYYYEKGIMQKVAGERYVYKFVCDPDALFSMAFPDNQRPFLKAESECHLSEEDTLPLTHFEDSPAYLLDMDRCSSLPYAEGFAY
# Chain of CRX (O43186 whole entry): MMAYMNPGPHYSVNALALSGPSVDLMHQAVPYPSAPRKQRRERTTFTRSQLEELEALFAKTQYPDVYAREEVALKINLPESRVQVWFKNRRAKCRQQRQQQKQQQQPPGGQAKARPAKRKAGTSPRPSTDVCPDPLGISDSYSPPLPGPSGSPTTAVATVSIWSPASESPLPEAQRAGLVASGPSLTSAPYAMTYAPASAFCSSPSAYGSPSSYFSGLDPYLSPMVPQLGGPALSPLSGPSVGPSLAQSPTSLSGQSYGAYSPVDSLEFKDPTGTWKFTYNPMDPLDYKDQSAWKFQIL
# Chain of HSF1 (Q00613 whole entry): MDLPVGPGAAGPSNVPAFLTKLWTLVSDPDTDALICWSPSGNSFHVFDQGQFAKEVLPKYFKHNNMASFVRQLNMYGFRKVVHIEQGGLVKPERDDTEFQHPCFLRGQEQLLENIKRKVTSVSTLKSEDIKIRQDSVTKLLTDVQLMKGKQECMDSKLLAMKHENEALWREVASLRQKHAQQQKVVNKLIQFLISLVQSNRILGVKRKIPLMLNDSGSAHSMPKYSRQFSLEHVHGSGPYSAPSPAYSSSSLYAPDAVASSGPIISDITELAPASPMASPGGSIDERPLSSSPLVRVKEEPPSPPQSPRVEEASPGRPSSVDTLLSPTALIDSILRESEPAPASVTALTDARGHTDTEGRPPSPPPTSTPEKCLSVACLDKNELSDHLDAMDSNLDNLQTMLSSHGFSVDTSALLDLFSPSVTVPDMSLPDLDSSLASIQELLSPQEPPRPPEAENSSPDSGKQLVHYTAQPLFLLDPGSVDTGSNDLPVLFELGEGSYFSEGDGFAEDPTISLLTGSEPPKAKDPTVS
# Chain of ELF1 (P32519 whole entry): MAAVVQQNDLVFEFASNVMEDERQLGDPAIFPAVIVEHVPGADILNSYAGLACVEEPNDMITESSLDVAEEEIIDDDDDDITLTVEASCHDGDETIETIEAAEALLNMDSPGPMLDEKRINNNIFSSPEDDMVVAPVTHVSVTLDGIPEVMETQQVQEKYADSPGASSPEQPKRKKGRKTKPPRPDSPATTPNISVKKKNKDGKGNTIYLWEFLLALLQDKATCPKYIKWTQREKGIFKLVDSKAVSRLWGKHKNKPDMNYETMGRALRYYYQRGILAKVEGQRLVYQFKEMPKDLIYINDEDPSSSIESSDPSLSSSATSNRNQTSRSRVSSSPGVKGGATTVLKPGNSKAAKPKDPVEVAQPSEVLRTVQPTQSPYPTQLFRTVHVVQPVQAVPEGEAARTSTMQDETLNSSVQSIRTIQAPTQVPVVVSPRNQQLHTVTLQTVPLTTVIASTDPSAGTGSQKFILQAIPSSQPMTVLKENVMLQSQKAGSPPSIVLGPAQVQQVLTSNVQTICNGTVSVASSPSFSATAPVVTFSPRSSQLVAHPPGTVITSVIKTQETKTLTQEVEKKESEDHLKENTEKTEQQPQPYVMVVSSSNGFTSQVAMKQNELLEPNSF
sequence,measurement,setting,value
ATCCAC,binding signal,FLI1,"1.23 fold enrichment (6-mer frequency, TF over GST control)"
same,binding signal,ELK1,"1.28 fold enrichment (6-mer frequency, TF over GST control)"
same,binding signal,GABPA,"1.32 fold enrichment (6-mer frequency, TF over GST control)"
same,binding signal,ERG,"1.22 fold enrichment (6-mer frequency, TF over GST control)"
same,binding signal,ELF1,"1.22 fold enrichment (6-mer frequency, TF over GST control)"
same,binding signal,EHF,"1.25 fold enrichment (6-mer frequency, TF over GST control)"
same,binding signal,SPI1,"1.15 fold enrichment (6-mer frequency, TF over GST control)"
same,binding signal,SPIB,"1.19 fold enrichment (6-mer frequency, TF over GST control)"
same,binding signal,ELK3,"1.27 fold enrichment (6-mer frequency, TF over GST control)"
same,binding signal,FEV,"1.14 fold enrichment (6-mer frequency, TF over GST control)"
same,binding signal,ETV5,"1.18 fold enrichment (6-mer frequency, TF over GST control)"
same,binding signal,HSF1,"1.36 fold enrichment (6-mer frequency, TF over GST control)"
same,binding signal,SPIC,"1.24 fold enrichment (6-mer frequency, TF over GST control)"
same,binding signal,ELF4,"1.22 fold enrichment (6-mer frequency, TF over GST control)"
same,binding signal,ELK4,"1.32 fold enrichment (6-mer frequency, TF over GST control)"
same,binding signal,ETV2,"1.23 fold enrichment (6-mer frequency, TF over GST control)"
same,binding signal,ELF3,"1.14 fold enrichment (6-mer frequency, TF over GST control)"
same,binding signal,CRX,"1.48 fold enrichment (6-mer frequency, TF over GST control)"
same,binding signal,ETV1,"1.2 fold enrichment (6-mer frequency, TF over GST control)"
